Reference: PubChem BioAssay AID1159580 (chemical genetic matrix, 2015)
Screen size: about 5,500 compounds; about 2,000 (36%) were called active. Inconclusive results (about 18%) are left out. Rule as the data show it: active = normalized growth mostly below about 0.91 (no sharp cut-off); inconclusive = no clear call, values can overlap the other calls; inactive = mostly above about 0.92. This is one part of the list.

Experiment: chemical genetic growth profiling, strain panel (AID 1159580);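 also: tested at 20 µM; growth read once vehicle control cultures reached saturation at 30 °C; 1 = growth at the plate median or of vehicle wells; lower values mean less growth of the strain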
Details: growth OD

Measured: normalized growth

C[C@H]1COc2c(N3CCN(C)CC3)c(F)cc3c(=O)c(C(=O)O)cn1c23
inactive: S. cerevisiae deletion strains, locus YJR075W, strain HOC1, active compounds read low 0.991 | S. cerevisiae deletion strains, locus YKL009W, strain mrt4, active compounds read low 1.01 | S. cerevisiae deletion strains, locus YKL068W, active compounds read low 1 | S. cerevisiae deletion strains, locus YKL085W, strain MDH1 (second series), active compounds read low 1.01 | S. cerevisiae deletion strains, locus YKL085W, strain MDH1, active compounds read low 1.01 | S. cerevisiae deletion strains, locus YKL160W, strain elf1, active compounds read low 1.01 | S. cerevisiae deletion strains, locus YKL190W, strain CNB1, active compounds read low 0.998 | S. cerevisiae deletion strains, locus YKR001C, strain vps1, active compounds read low 1.03 | S. cerevisiae deletion strains, locus YKR026C, strain gcn3, active compounds read low 1.02 | S. cerevisiae deletion strains, locus YKR091W, strain srl3, active compounds read low 1.03 | S. cerevisiae deletion strains, locus YLL001W, strain dnm1, active compounds read low 1.04 | S. cerevisiae deletion strains, locus YLL026W, active compounds read low 1.03 | S. cerevisiae deletion strains, locus YLL041C, strain sdh2, active compounds read low 1.02 | S. cerevisiae deletion strains, locus YLR027C, strain aat2, active compounds read low 1.03 | S. cerevisiae deletion strains, locus YLR039C, strain RIC1, active compounds read low 1.01 | S. cerevisiae deletion strains, locus YLR058C, strain SHM2, active compounds read low 1.01 | S. cerevisiae deletion strains, locus YLR102C, strain apc9, active compounds read low 1.01 | S. cerevisiae deletion strains, locus YLR113W, strain HOG1, active compounds read low 1.03 | S. cerevisiae deletion strains, locus YLR221C, strain rsa3, active compounds read low 0.984 | S. cerevisiae deletion strains, locus YLR258W, strain gsy2, active compounds read low 1.02 | S. cerevisiae deletion strains, locus YLR262C, strain YPT6 (second series), active compounds read low 1.02 | S. cerevisiae deletion strains, locus YLR262C, strain YPT6, active compounds read low 1.01 | S. cerevisiae deletion strains, locus YLR268W, strain sec22, active compounds read low 1 | S. cerevisiae deletion strains, locus YLR320W, strain mms22, active compounds read low 1.02 | S. cerevisiae deletion strains, locus YLR330W, strain CHS5, active compounds read low 1 | S. cerevisiae deletion strains, locus YLR342W, strain FKS1 (second series), active compounds read low 0.984 | S. cerevisiae deletion strains, locus YLR342W, strain FKS1, active compounds read low 1.03 | S. cerevisiae deletion strains, locus YLR357W, strain rsc2, active compounds read low 1.02 | S. cerevisiae deletion strains, locus YLR370C, strain arc18, active compounds read low 1.03 | S. cerevisiae deletion strains, locus YLR371W, strain rom2, active compounds read low 1 | S. cerevisiae deletion strains, locus YLR384C, strain iki3, active compounds read low 1.03 | S. cerevisiae deletion strains, locus YLR418C, strain cdc73, active compounds read low 1.02 | S. cerevisiae deletion strains, locus YML016C, strain PPZ1, active compounds read low 1.01 | S. cerevisiae deletion strains, locus YML032C, strain rad52, active compounds read low 0.965 | S. cerevisiae deletion strains, locus YML120C, strain ndi1, active compounds read low 1.01 | S. cerevisiae deletion strains, locus YML124C, strain tub3, active compounds read low 1.02 | S. cerevisiae deletion strains, locus YMR058W, strain fet3, active compounds read low 1.02 | S. cerevisiae deletion strains, locus YMR078C, strain ctf18, active compounds read low 1.02 | S. cerevisiae deletion strains, locus YMR125W, strain sto1, active compounds read low 1.02 | S. cerevisiae deletion strains, locus YMR129W, active compounds read low 1.03 | S. cerevisiae deletion strains, locus YMR205C, strain PFK2, active compounds read low 0.985 | S. cerevisiae deletion strains, locus YMR223W, strain ubp8, active compounds read low 1.01 | S. cerevisiae deletion strains, locus YMR231W, strain pep5, active compounds read low 1.03 | S. cerevisiae deletion strains, locus YMR263W, strain SAP30, active compounds read low 0.991 | S. cerevisiae deletion strains, locus YMR307W, strain GAS1, active compounds read low 1.04 | S. cerevisiae deletion strains, locus YNL067W, strain RPL9B, active compounds read low 1 | S. cerevisiae deletion strains, locus YNL071W, strain lat1, active compounds read low 1 | S. cerevisiae deletion strains, locus YNL128W, strain TEP1, active compounds read low 0.975 | S. cerevisiae deletion strains, locus YNL153C, strain GIM3, active compounds read low 1 | S. cerevisiae deletion strains, locus YNL183C, strain NPR1, active compounds read low 0.97 | S. cerevisiae deletion strains, locus YNL209W, strain ssb2, active compounds read low 1.01 | S. cerevisiae deletion strains, locus YNL233W, strain BNI4, active compounds read low 1.01 | S. cerevisiae deletion strains, locus YNL248C, strain rpa49, active compounds read low 1.03 | S. cerevisiae deletion strains, locus YNL250W, strain rad50, active compounds read low 1.01 | S. cerevisiae deletion strains, locus YNL271C, strain bni1, active compounds read low 1.01 | S. cerevisiae deletion strains, locus YNL298W, strain CLA4, active compounds read low 1.02 | S. cerevisiae deletion strains, locus YNL307C, strain MCK1, active compounds read low 1.03 | S. cerevisiae deletion strains, locus YNL322C, strain KRE1 (second series), active compounds read low 1.03 | S. cerevisiae deletion strains, locus YNL322C, strain KRE1, active compounds read low 0.999 | S. cerevisiae deletion strains, locus YNR049C, strain mso1, active compounds read low 1.01 | S. cerevisiae deletion strains, locus YNR052C, strain pop2, active compounds read low 1.02 | S. cerevisiae deletion strains, locus YOL006C, strain TOP1, active compounds read low 1.05 | S. cerevisiae deletion strains, locus YOL012C, strain htz1 0.78 | S. cerevisiae deletion strains, locus YOL147C, strain pex11, active compounds read low 1.01 | S. cerevisiae deletion strains, locus YOR001W, strain rrp6, active compounds read low 1.02 | S. cerevisiae deletion strains, locus YOR061W, strain CKA2, active compounds read low 1.01 | S. cerevisiae deletion strains, locus YOR069W, strain VPS5, active compounds read low 0.995 | S. cerevisiae deletion strains, locus YOR070C, strain gyp1, active compounds read low 1.02 | S. cerevisiae deletion strains, locus YOR080W, strain dia2, active compounds read low 1.04 | S. cerevisiae deletion strains, locus YOR083W, strain WHI5, active compounds read low 1.03 | S. cerevisiae deletion strains, locus YOR106W, strain vam3, active compounds read low 1.01 | S. cerevisiae deletion strains, locus YOR136W, strain idh2, active compounds read low 1.02 | S. cerevisiae deletion strains, locus YOR144C, strain elg1, active compounds read low 1.01 | S. cerevisiae deletion strains, locus YOR184W, strain ser1, active compounds read low 1.02 | S. cerevisiae deletion strains, locus YOR231W, strain MKK1, active compounds read low 0.996 | S. cerevisiae deletion strains, locus YOR265W, strain rbl2, active compounds read low 1.03 | S. cerevisiae deletion strains, locus YOR270C, strain vph1, active compounds read low 1.07 | S. cerevisiae deletion strains, locus YOR290C, strain snf2, active compounds read low 1.03 | S. cerevisiae deletion strains, locus YOR316C, strain cot1, active compounds read low 1.02 | S. cerevisiae deletion strains, locus YPL051W, strain arl3, active compounds read low 1.03 | S. cerevisiae deletion strains, locus YPL055C, strain LGE1, active compounds read low 0.997 | S. cerevisiae deletion strains, locus YPL078C, strain atp4, active compounds read low 1.02 | S. cerevisiae deletion strains, locus YPL106C, strain sse1, active compounds read low 0.991 | S. cerevisiae deletion strains, locus YPL240C, strain hsp82, active compounds read low 1.01 | S. cerevisiae deletion strains, locus YPL241C, strain CIN2, active compounds read low 1.01 | S. cerevisiae deletion strains, locus YPL256C, strain CLN2, active compounds read low 0.958 | S. cerevisiae deletion strains, locus YPR119W, strain clb2, active compounds read low 1.01 | S. cerevisiae deletion strains, locus YPR141C, strain kar3, active compounds read low 1.02 | S. cerevisiae deletion strains, locus YPR163C, strain tif3, active compounds read low 1.03 | S. cerevisiae deletion strains, locus YPR167C, strain met16, active compounds read low 1.02 | S. cerevisiae deletion strains, strain wtn01, active compounds read low 1.01 | S. cerevisiae strains, strain wild type, active compounds read low 0.981
